Source: ChEMBL document CHEMBL1961873, “Compounds: GSK PKIS; Assays: Nanosyn kinase panel” (2012)

What follows are compounds tested against Serine/threonine-protein kinase pim-2 (Homo sapiens) (UniProt Q9P1W9). Details: at 1 µM.
Serine/threonine-protein kinase pim-2 (Homo sapiens), sequence (Q9P1W9 whole entry, looked up): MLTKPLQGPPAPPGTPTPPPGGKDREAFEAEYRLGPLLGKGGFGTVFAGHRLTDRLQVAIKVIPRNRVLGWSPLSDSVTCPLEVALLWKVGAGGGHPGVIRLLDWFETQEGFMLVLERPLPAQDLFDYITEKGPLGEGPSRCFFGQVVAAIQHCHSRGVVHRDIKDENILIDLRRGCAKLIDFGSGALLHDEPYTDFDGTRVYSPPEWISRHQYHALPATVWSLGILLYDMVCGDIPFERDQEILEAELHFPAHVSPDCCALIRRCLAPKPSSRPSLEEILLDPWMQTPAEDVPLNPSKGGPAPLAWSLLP

Point of comparison: `COc1ccc2ncn(-c3cc(O[C@H](C)c4ccccc4Cl)c(C(N)=O)s3)c2c1`, inhibition -2.83%. Against it:
- COc1cc(N2CCN(C(C)C)CC2)ccc1Nc1nc(Nc2ccc(F)cc2C(=O)NC[C@@H](O)CO)c2cc[nH]c2n1 — lower, -3.2%
- NS(=O)(=O)c1ccc(N/N=C2\C(=O)Nc3ccc(-c4cnco4)cc32)cc1 — higher, 24.5%
- CN1CCN(CCCNc2nc3ccc(Oc4ccc(NC(=O)Nc5cc(C(F)(F)F)ccc5F)cc4)cc3[nH]2)CC1 — higher, -1.74%
- Fc1ccc(-c2ncn(C3CCNCC3)c2-c2ccnc(Oc3ccc(Oc4ccccc4)cc3)n2)cc1 — higher, -0.39%
- COc1cc(Nc2ncc3c(C)nc(-c4cccc(Oc5ccccc5)c4)n3n2)cc(OC)c1OC — higher, 1.14%
- CCc1ccc(Oc2nccc(-c3c(-c4ccc(F)cc4)ncn3C3CCNCC3)n2)cc1 — higher, 0.04%
- Cc1ccc(C(=O)NC(C)C)cc1-c1ccc(C(=O)NCC2CC2)cc1 — higher, 1.24%
- COc1cccc(-n2cnc3c(N/N=C/c4ccncc4)ncnc32)c1 — lower, -3.43%
- Fc1ccc(-c2ncn(C3CCNCC3)c2-c2ccnc(Oc3ccc4c(c3)OCO4)n2)cc1 — higher, 0.71%
- O=C(NCC1CC1)c1ccc(-c2cccc(C(=O)NC3CC3)c2)cc1 — higher, 0.96%
- C#Cc1cccc(Nc2ncnc3ccc(OCCCCNCCS(C)(=O)=O)cc23)c1 — higher, -1.09%
- NCc1ccc(-n2c(-c3nonc3N)nc3cnccc32)cc1 — higher, 45.2%
- O=C(Nc1n[nH]c2cc(-c3ccccc3)ccc12)C1CC1 — higher, 0.64%
- CCS(=O)(=O)c1ccc(OC)c(Nc2ncc(-c3cccc(-c4ccccc4F)c3)o2)c1 — higher, 0.73%
- CNC(=O)c1cncc(/C=C/c2c(C)cccc2C)c1 — lower, -3.47%
- CCC(=O)Nc1ccc(C)c(-c2ccc(C(=O)NCC3CC3)cc2)c1 — higher, 0.38%
- c1ccc(-c2n[nH]cc2-c2ccnc(-c3ccc(OCCN4CCOCC4)cc3)c2)nc1 — higher, 5.56%

The compounds below were run against Serine/threonine-protein kinase pim-3 (Homo sapiens) (UniProt Q86V86). Details: at 0.1 µM.

Point of comparison: `c1ccc(Oc2ccc(Nc3ncc(-c4ccccc4)o3)cc2)cc1`, inhibition 0.36%. Against it:
- NC(=O)c1cc(-c2ccncc2)cc(-c2ccccc2)c1N — lower, -4.72%
- COc1cc2ncn(-c3cc(OCc4cccs4)c(C(N)=O)s3)c2cc1OC — higher, 3.33%
- COc1ccc(C2=C(N3CCc4ccccc43)C(=O)NC2=O)cc1 — lower, -0.2%
- NS(=O)(=O)c1ccc(N/N=C2\C(=O)Nc3ccc(C(=O)NCCCn4ccnc4)cc32)cc1 — higher, 3.06%
- O=C(Nc1n[nH]c2nc(-c3ccc(O)cc3)c(Br)cc12)C1CC1 — higher, 31.9%
- Clc1ccc(CNc2nccc(-c3cnn4ncccc34)n2)cc1 — higher, 1.78%
- CS(=O)(=O)CCNCc1ccc(-c2ccc3ncnc(Nc4ccc(OCc5ccccc5)c(Br)c4)c3c2)o1 — lower, -0.66%
- Cc1ccc(NC(=O)c2ccoc2)cc1-c1ccc(C(=O)NCC2CC2)cc1 — higher, 0.71%
- C/C(Nc1ccc(S(N)(=O)=O)cc1)=C1/C(=O)Nc2ccccc21 — lower, 0.02%
- Fc1ccc(-c2c(-c3ccncc3)nc3n2CCS3)cc1 — lower, 0.35%
- O=C(Nc1ccc(Oc2ccc3[nH]c(NC(=O)c4ccccc4)nc3c2)cc1)Nc1cc(C(F)(F)F)ccc1F — higher, 0.85%
- O=C1NC(=O)C(c2cccc(Cl)c2)=C1Nc1ccc(Cl)c(C(=O)O)c1 — higher, 0.54%
- NS(=O)(=O)c1ccc(Nc2cc(-c3ccc(O)c(F)c3)n[nH]2)cc1 — lower, -0.55%
- COC(=O)Nc1nc2ccc(Sc3ccc(NC(=O)Nc4cc(C(F)(F)F)ccc4F)cc3)cc2[nH]1 — higher, 1.76%
- Cc1nnc(-c2ccc(C)c(-c3ccc(C(=O)NCc4ccc(Cl)cc4)cc3)c2)o1 — higher, 0.64%
- COc1ccc2ncn(-c3cc(O[C@H](C)c4ccccc4Cl)c(C(N)=O)s3)c2c1 — lower, 0.05%
- COc1cc(N2CCN(C(C)C)CC2)ccc1Nc1nc(Nc2ccc(F)cc2C(=O)NC[C@@H](O)CO)c2cc[nH]c2n1 — higher, 1.39%
- NS(=O)(=O)c1ccc(N/N=C2\C(=O)Nc3ccc(-c4cnco4)cc32)cc1 — higher, 1.42%
- CN1CCN(CCCNc2nc3ccc(Oc4ccc(NC(=O)Nc5cc(C(F)(F)F)ccc5F)cc4)cc3[nH]2)CC1 — higher, 1.11%
- Fc1ccc(-c2ncn(C3CCNCC3)c2-c2ccnc(Oc3ccc(Oc4ccccc4)cc3)n2)cc1 — lower, -1.06%
- COc1cc(Nc2ncc3c(C)nc(-c4cccc(Oc5ccccc5)c4)n3n2)cc(OC)c1OC — lower, 0.34%
- CCc1ccc(Oc2nccc(-c3c(-c4ccc(F)cc4)ncn3C3CCNCC3)n2)cc1 — higher, 1.11%
- Cc1ccc(C(=O)NC(C)C)cc1-c1ccc(C(=O)NCC2CC2)cc1 — higher, 1.28%
- COc1cccc(-n2cnc3c(N/N=C/c4ccncc4)ncnc32)c1 — higher, 3.67%
- Fc1ccc(-c2ncn(C3CCNCC3)c2-c2ccnc(Oc3ccc4c(c3)OCO4)n2)cc1 — lower, 0.14%
- O=C(NCC1CC1)c1ccc(-c2cccc(C(=O)NC3CC3)c2)cc1 — lower, -0.84%
- C#Cc1cccc(Nc2ncnc3ccc(OCCCCNCCS(C)(=O)=O)cc23)c1 — higher, 6.18%
- NCc1ccc(-n2c(-c3nonc3N)nc3cnccc32)cc1 — higher, 16.4%
- O=C(Nc1n[nH]c2cc(-c3ccccc3)ccc12)C1CC1 — lower, -2.16%
- CCS(=O)(=O)c1ccc(OC)c(Nc2ncc(-c3cccc(-c4ccccc4F)c3)o2)c1 — higher, 3.42%
- CNC(=O)c1cncc(/C=C/c2c(C)cccc2C)c1 — higher, 1.2%
- CCC(=O)Nc1ccc(C)c(-c2ccc(C(=O)NCC3CC3)cc2)c1 — lower, 0.17%
- c1ccc(-c2n[nH]cc2-c2ccnc(-c3ccc(OCCN4CCOCC4)cc3)c2)nc1 — higher, 5.26%
